An excerpt weighted towards active compounds, which were near 2.6% of everything screened.
UbGFP stabilizer: ubiquitin-GFP accumulation via proteasome inhibition; Potency, µM (titrated, usually from 45.9 µM), without a hit: at the highest dose activation (GFP accumulation), actives largely listed as activators; AID 526; Ubiquitin-GFP reporter cells, proteasome inhibition, GFP fluorescence; response scale: untreated = 0%, 10 µM MG-132 = 100%; 67,000 tested, under 10 active; active = well fitted activation curve with a large enough effect, not every such curve was filed as active; inconclusive = small, poorly fitted or top-dose-only effect, or another doubt; inactive = no such curve, though single readings can be large or run the other way; also: potency is read from the fitted curve at half-maximal effect
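Reporter cells (U2OS, ubiquitin-G76V-GFP fusion) are plated overnight, then treated 4 hr at 37 °C with compound titrations from 46 uM down to 2.9 nM. Activity is scaled against untreated cells and 10 uM MG-132.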
HBB splice mod: alters splicing of the hemoglobin beta chain. 0.06% of 65,000 active. Potency, µM (series often up to 46.1 µM), inactives show at the top dose activation, hits mostly activators. HBB splicing reporter cell assay, activation; EGFP reporter with mutant IVS2-654 intron; response scale: normalised to 500 nM splice-correcting PNA. AID 925; also: potency is read from the fitted curve at half-maximal effect; 0% is about no effect
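Compounds were applied for 2 days to HeLa EGFP-654 cells, 500/well in Optimem with 2% FCS. The reporter's EGFP is disrupted by mis-splicing of beta-globin intron IVS2-654. Readout: summed well GFP fluorescence from 488 nm laser scanning; reference was 500 nM antisense […] 654 PNA.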
GFP derepression: derepresses silenced GFP locus in mouse C127i cells. Potency, µM (doses to about 46.1 µM), without a hit: top-dose GFP derepression (activation). AID 597. mouse C127i GFP locus derepression, cytometry, 30 h. 0.09% of 68,000 active; also: % of control where 0% means no effect
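Read-out is the number of GFP-positive cells, scored as fluorescent objects 20 to 120 um wide, reflecting derepression of a silenced CMV-GFP reporter in murine C127i cells after 30 h compound exposure at 37 C.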
FLuc inh: blocks Photinus pyralis firefly luciferase activity; P08659; purified firefly luciferase, luminescence, 8 min; Potency, µM (top dose mostly 57.1 µM), inactives show at the highest dose activity change, negative = inhibition, usual class: inhibitors; 2.2% of 72,000 active; AID 411; also: potency is read from the fitted curve at half-maximal effect; % is scaled to controls: 0 for no effect and ±100 for the full control effect; nearly all actives have a fitted effect of over 40% in size
Target sequence (P08659 whole entry, looked up): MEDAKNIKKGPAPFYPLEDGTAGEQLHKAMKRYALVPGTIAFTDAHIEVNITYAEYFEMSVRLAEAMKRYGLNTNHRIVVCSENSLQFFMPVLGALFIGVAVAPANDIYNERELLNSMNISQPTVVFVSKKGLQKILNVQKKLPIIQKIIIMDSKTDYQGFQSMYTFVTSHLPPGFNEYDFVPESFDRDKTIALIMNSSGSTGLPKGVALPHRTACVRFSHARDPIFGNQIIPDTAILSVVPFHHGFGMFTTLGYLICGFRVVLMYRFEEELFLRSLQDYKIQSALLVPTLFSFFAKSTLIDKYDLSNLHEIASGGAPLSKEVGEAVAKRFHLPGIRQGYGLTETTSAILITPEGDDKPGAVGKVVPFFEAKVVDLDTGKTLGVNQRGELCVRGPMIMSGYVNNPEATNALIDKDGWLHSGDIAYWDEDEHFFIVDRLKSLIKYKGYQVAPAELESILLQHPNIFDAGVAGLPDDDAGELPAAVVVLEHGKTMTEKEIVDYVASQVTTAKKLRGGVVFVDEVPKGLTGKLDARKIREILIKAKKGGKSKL
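Compounds were tested as concentration series (qHTS) against purified P. pyralis luciferase with luciferin and 10 uM ATP in 50 mM imidazole pH 7.2, 50 mM KCl, 7 mM MgCl2, 0.01% Tween 20, 0.05% BSA. Luminescence was read after 8 min at ambient temperature.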
Bst PK mod: alters activity of Bacillus stearothermophilus pyruvate kinase; 1.2% of 51,000 active; AID 361; Potency, µM; purified pyruvate kinase, luminescence ATP production; ribose 5-phosphate activator present at AC10; in the data active = potency below about 11 µM; inconclusive = mostly about 12 µM to 25 µM;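 the screen sought inhibitors and activators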;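 also: potency is read from the fitted curve at half-maximal effect; scaled between full activation by ribose 5 phosphate and full inhibition by luteolin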
Active calls of the source: *; i = inactive; ? = inconclusive; / = no result shown; ! = a repeat was not active; [ ] = dose if it differs, or a comment. Unless noted, calls follow the shape of the dose curve; as a rule, active = well fitted curve in the direction sought with a large enough effect; inconclusive = small, poorly fitted or top-dose-only effect, or another doubt; inactive = no such curve, though single readings can be large; an effect the other way counts as inactive or inconclusive.

SMILES | UbGFP stabilizer | HBB splice mod | GFP derepression | FLuc inh | Bst PK mod
C/C=C\C1=C(CO)C(=O)[C@@H]2OC2C1=O (some centres undefined) | / | 3%[9.22 µM] | / | 0%[11.4 µM] | /
Cc1cc(C)c(C)c(S(=O)(=O)NCc2ccco2)c1C | 1% | 1% | -6% | 0% | 11*
CCOc1ccc(Nc2cc(C)nc(-n3nc(C)cc3C)n2)cc1 | 2% | 9%[0.369 µM] | 16µM* | 1% | 6.3*
Cc1ccc(-c2nc(C#N)c(N3CCCCC3)o2)cc1 | 10% | 0% | / | -3% | /
COc1ccccc1N1CCN(S(=O)(=O)c2ccc(Cl)s2)CC1 | -4% | 3% | 0% | 0% | 11*
C[C@]12CC[C@H]3c4ccc(OC[C@H]5CO5)cc4CC[C@H]3[C@H]1CC[C@@H]2O | / | 1%[9.22 µM] | / | -1%[11.4 µM] | /
Cc1cc(/C=c2/sc3nc4ccccc4n3c2=O)c(C)n1-c1ccccn1 | / | / | -4%[20.6 µM] | 0.5µM* | 0.84*
CCc1ccc(-c2cn3nc(C)c(C)nc3n2)cc1 | / | / | 4%[20.6 µM] | 1µM* | 1.5*
COc1ccccc1CN1CCC2(CC1)CCN(C(=O)c1csnn1)CC2 | 0% | 2% | 0%[9.22 µM] | 1%[11.4 µM] | /
COc1ccc(-c2cn3c(C)c(C(=O)Nc4cccc(NC(C)=O)c4)sc3n2)cc1 | -4% | 0% | 7% | 13µM* | >11
c1ccc2c(c1)Cn1c-2nc2ccccc21 | / | 1%[0.369 µM] | -2% | 13µM* | ?
O=c1cc(-c2ccc(O)cc2O)oc2ccccc12 | 7% | / | -2%[9.22 µM] | -5%[11.4 µM] | /
COc1ccc(NC(=O)C(C)NS(=O)(=O)c2ccc(NC(C)=O)cc2)cc1Cl (centres undefined) | 0% | -2% | 4% | 1% | >57
CC1=CC(=C2C(=O)c3ccccc3C2=O)C=C(C)N1Cc1ccco1 | -4% | 0% | 4% | 13µM* | ?
Cn1c(/C(C#N)=C(\O)COc2ccc3ccccc3c2)nc2ccccc21 | -3% | 0%[57.5 µM] | 3% | 8% | >57
NC1=NC2(CCN(Cc3ccccc3)CC2)n2c(nc3ccccc32)N1 | 3% | 0%[57.5 µM] | -2% | -2% | 6.9*
O=C(Nc1ccc(SC(F)F)cc1)C1=COCCO1 | -2% | 0%[57.5 µM] | 3% | 25µM* | i
CC1CCC(C(=O)O)([C@H](Br)C(=O)O)CC1 (some centres undefined) | -3%[9.17 µM] | 5%[9.22 µM] | 0%[9.22 µM] | 0%[11.4 µM] | /
O=C(Nc1nc2ccc(S(=O)(=O)N3CCCCC3)cc2s1)c1ccncc1 | 13% | 0% | 0% | -2% | >57
O=C(CN1CCCCCC1)OCCN=C1NS(=O)(=O)c2ccccc21 | 8% | 4% | -1% | -1% | >57
Cc1ccc2nc3sc(C(=O)N4CCOCC4)c(N)c3cc2c1 | -2% | / | 2% | 2µM* | 1.8*
Cc1ccc2nc(Nc3ncc4c(n3)CCCC4=O)nc(C)c2c1 | 10% | 1% | -3% | 4% | >57
O=C(O)CSCCc1ccccc1 | 4%[9.17 µM] | 2%[9.22 µM] | 4%[9.22 µM] | 2%[11.4 µM] | /
CN(C)S(=O)(=O)c1ccc2nc(NC(=O)c3cccnc3)sc2c1 | 7% | -1% | 0% | 13µM* | i
COc1ccc(C(=O)/C=C/Nc2cccc(C)n2)cc1OC | / | / | -3%[20.6 µM] | 10µM* | 0.63*
SMILES | UbGFP stabilizer | HBB splice mod | GFP derepression | FLuc inh | Bst PK mod
CC(=O)c1c(C)[nH]c(C(=O)Nc2ccc(C)cn2)c1C | -7% | 1% | 3% | 2.5µM* | 4.4*
Nc1nc(-c2nc3ccccc3[nH]2)cs1 | 8% | 0% | -3% | 13µM* | ?
O=C(Nc1cccc(-c2cn3ccccc3n2)c1)c1cnccn1 | -2% | / | 0% | 4µM* | /
CC(CC(=O)O)(CC(=O)O)c1ccccc1 | -1%[9.17 µM] | 5%[9.22 µM] | 5%[9.22 µM] | 2%[11.4 µM] | /
Cn1c(SCC(=O)N2CCOCC2)nnc1-c1ccc(Cl)cc1Cl | / | / | 5%[20.6 µM] | 2%[25.5 µM] | >26
O=C(Nc1cccnc1)c1cc(-c2cccs2)on1 | 2% | 1% | 1% | -16% | >57
COc1ccc2c3c(ccc2c1)N[C@H](C(=O)O)CC3 | 0%[9.17 µM] | -1%[9.22 µM] | -2%[9.22 µM] | 3.2µM* | /
O=C(NCCN1C(=O)C2C3C=CC(C3)C2C1=O)Nc1ccc(Br)cc1 (centres undefined) | 9% | -1% | / | 16µM* | /
Cn1c(-c2ccc(Br)o2)nc2ccccc21 | / | 0%[0.369 µM] | 4% | 7.9µM* | ?
N#Cc1nc(-c2ccc(OCc3ccc(Cl)cc3)cc2)oc1N1CCOCC1 | -5% | 1% | 0% | 1% | >57
Cc1c(N=C/C=C/c2ccccc2)cnn1C | 6% | -1%[57.5 µM] | 4% | 16µM* | /
Cc1cccc(-c2cc3nc4c(c(N5CCOCC5)n3n2)CCCC4)c1 | -2% | 0%[57.5 µM] | -1% | 16µM* | ?
CN(C)Cc1ccc(-c2cc3onc(-c4ccccc4)c3c(=O)n2C)cc1 | -3%[9.17 µM] | 2%[9.22 µM] | -3%[9.22 µM] | 4µM* | /
O=C(OCC(=O)c1c[nH]c2ccccc12)c1ccco1 | -2% | 1%[1.84 µM] | -4% | 16µM* | ?
COC(=O)NC(/C(C(=O)OC)=C(\C)NCc1ccccc1)c1ccc(F)cc1 (centres undefined) | / | 5%[9.22 µM] | / | / | /
CN(C(=O)c1c(O)c2ccccc2n(C)c1=O)c1ccccc1 | 5% | / | 2% | 25µM* | /
O=C(Nc1ccc(-c2cn3ccsc3n2)cc1)C1COc2ccccc2O1 (centres undefined) | 0% | 0%[57.5 µM] | 0% | -24% | /
Cn1cc(-c2nc3cnc(N4CCNCC4)nc3n(C)c2=O)c2ccccc21 | -7% | 1% | 16%[9.22 µM] | -4%[11.4 µM] | /
CC1(C)[C@@H](CC(=O)O)CCC[C@@H]1CC(=O)O | -6%[9.17 µM] | 3%[9.22 µM] | 0%[9.22 µM] | 1%[11.4 µM] | /
Nc1c(Br)cc2oc(-c3ccccc3)nc2c1Br | / | / | 4%[20.6 µM] | -13%[25.5 µM] | /
Cc1sc(NC(=O)c2cccs2)c(C(N)=O)c1C | -12% | 0%[9.22 µM] | -2% | 13µM* | /
